In PubChem BioAssay (Tox21) one finds Potency and outcome data, which are given here for 10 compounds.

Test [1] in a line: qHTS assay to identify small molecule agonists of the RXR signaling pathway - cell viability counter screen (AID 1159529). Also: nearly all actives have a fitted effect of over 50% in size. Also: potency is read from the fitted curve at half-maximal effect. Summed up: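 CellTiter-Glo luminescence gave viability in the wells also read for beta-lactamase. Cells (RXR-alpha-UAS-bla HEK 293T, 2% charcoal-stripped FBS medium) had 5 hr plating, then 16 hr compound exposure at 37 C; tetraoctyl ammonium bromide served as positive control.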
Background: In qHTS, concentration-response curves come from the screen itself.

Test [2] is described as follows: qHTS assay to identify small molecule antagonists of the retinoid acid receptor (RAR) signaling pathway - cell viability counter screen (AID 1159551). Also: nearly all actives have a fitted effect of over 35% in size. Summed up:
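Retinol-stimulated (1 uM final) C3RL4 cells, compound 6 h, 37 C; readout CellTiter-Glo luminescence (ATP) after 30 min RT incubation.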

Test [3] in a line: qHTS assay to identify small molecule antagonists of the retinoic acid receptor (RAR) signaling pathway (AID 1159552; also: nearly all actives have a fitted effect of over 50% in size). Summed up:
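Luminescent RARE reporter read-out in C3RL4 cells: 6 hr co-treatment at 37 C of test compounds with retinol at 1 uM final. Cells plated overnight beforehand; luciferase reagent incubated 30 min at room temperature before reading.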

A short description of test [4]: qHTS assay to identify small molecule agonists of the retinoic acid receptor (RAR) signaling pathway (AID 1159553). Also: potency is read from the fitted curve at half-maximal effect. Summed up: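 Reporter readout comes from luciferase under RARE control in C3RL4 cells; compound exposure lasts 6 hr at 37 C in 5% CO2, and luminescence is recorded following a 30 min room-temperature incubation with reagent.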
Test [5] can be described thus: qHTS assay to identify small molecule antagonists of the estrogen related receptor (ERR) signaling pathway from Tox21 library - cell viability counter screen (AID 1224834). Also: nearly all actives have a fitted effect of over 30% in size. Also: potency is read from the fitted curve at half-maximal effect. Summed up:
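After 17.5 h of compound exposure at 37 C, ERR cells are incubated with CellTiter-Fluor for 30 min and fluorescence intensity serves as the viability measure.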

For test [6], the target named is Luciferin 4-monooxygenase (Photinus pyralis) (UniProt P08659). The experiment in a line: qHTS assay to identify small molecule inhibitors of firefly luciferase (AID 1224835). Also: series mostly up to about 120 µM; nearly all actives have a fitted effect of over 25% in size. Summed up:
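Inhibition of purified Photinus luciferase is measured by luminescence. Substrate levels (D-luciferin, ATP) sit at their KM values. Each compound is tested in a concentration series.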

The nature of test [7]: qHTS assay to identify small molecule agonists of the constitutive androstane receptor (CAR) signaling pathway - cell viability counter screen (AID 1224836). Also: series mostly up to about 92 µM; nearly all actives have a fitted effect of over 45% in size. Summed up: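 Cell viability multiplexed with the CAR agonist screen: CellTiter-Fluor fluorescence after 23 hr at 37 C. HepG2-CYP2B6-hCAR cells got compounds at 15 concentrations with PK11195 at 0.75 uM final.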
Test [8] can be described thus: qHTS assay to identify small molecule antagonists of the constitutive androstane receptor (CAR) signaling pathway - cell viability counter screen (AID 1224837). Also: series mostly up to about 92 µM; nearly all actives have a fitted effect of over 45% in size. Summed up: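 Counter screen run in HepG2-CYP2B6-hCAR cells: 4 hr settle, compound titration (15 concentrations) with 50 nM CITCO, 23 hr at 37 C/5% CO2, CellTiter-Fluor fluorescence.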
In test [9] the target is Nuclear receptor subfamily 1 group I member 3 (Homo sapiens) (UniProt Q14994). The experiment in a line: qHTS assay to identify small molecule antagonists of the constitutive androstane receptor (CAR) signaling pathway (AID 1224838).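 Also: HepG2 cells stably expressing hCAR with CYP2B6 luciferase reporter stimulated by CITCO; nearly all actives have a fitted effect of over 40% in size.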 Also: potency is read from the fitted curve at half-maximal effect. Summed up:
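Cell line: HepG2 double-stable for hCAR and CYP2B6-2.2kb reporter. Agonist: CITCO, 50 nM final. Compounds: 15 concentrations, 24 h, 37 C. Detection: ONE-Glo luminescence.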

Test [10] is described as follows: qHTS assay to identify small molecule antagonists of the estrogen related receptor signaling pathway with the pleiotropic PPARgamma coactivator (PGC) from Tox21 10K library - cell viability counter screen (AID 1224840; active = well fitted cell-killing curve with a large enough effect in the repeat runs, not every such curve was filed as active; also: nearly all actives have a fitted effect of over 40% in size). Summed up:
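Following seeding of 2,000 PGC/ERR cells/well and 6 hours' incubation, test compounds were delivered in DMSO. The plates then sat 17.5 hours at 37 C before a fluorogenic live-cell protease reagent (CellTiter-Fluor) was read after 30 min.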

Test [11] concerns the target Thyrotropin receptor (Homo sapiens) (UniProt P16473). Nature of the test: qHTS assay to identify small molecule agonists of the thyroid stimulating hormone receptor (TSHR) signaling pathway (AID 1224843; calls by dose curve; also: nearly all actives have a fitted effect of over 45% in size; also: potency is read from the fitted curve at half-maximal effect). Summed up:
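HEK293 cells stably bearing the thyrotropin receptor were plated at 800 cells/well and challenged with compound (30 min, RT). Accumulated cAMP was quantified via cAMP-d2 competing for cryptate-tagged antibody.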

Test [12] in a line: qHTS assay to identify small molecule antagonists of the estrogen related receptor (ERR) signaling pathway - cell viability counter screen (AID 1224818). Also: series mostly up to about 46 µM. Summed up: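 After a 6 h pre-incubation, ERR cells were dosed by pin tool with compounds, positive/negative controls or DMSO alone. Following 17.5 h at 37 C and 30 min with CellTiter-Fluor, fluorescence was recorded.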
Test [13] can be described thus: qHTS assay to identify small molecule antagonists of the estrogen related receptor (ERR) signaling pathway (AID 1224819;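 also: luminescence from an ERR-driven luciferase reporter measured with One-Glo reagent; series mostly up to about 46 µM; nearly all actives have a fitted effect of over 50% in size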). Summed up: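 Luminescence readout (One-Glo, 30 min, RT) of ERR cell line after 18 h compound exposure at 37 C; cells seeded 2,000/well, pre-incubated 6 h, compounds pinned from DMSO stocks.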
Test [14] is described as follows: qHTS assay to identify small molecule agonists of the estrogen related receptor (ERR) signaling pathway (AID 1224820). Summed up:
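Quantitative HTS of the LOPAC library used NTP ERR reporter cells treated 18 h at 37 C. Signal is luminescence after One-Glo addition and a 30 min room-temperature incubation.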

Test [15] has as its system estrogen-related receptor alpha (ERRalpha) with PGC-1alpha coactivator, human. The experiment in a line: qHTS assay to identify small molecule antagonists of the estrogen related receptor signaling pathway with the pleiotropic PPARgamma coactivator (PGC) (AID 1224821; calls by dose curve;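 also: series mostly up to about 46 µM; lower luminescence signal means antagonism of PGC/ERR signalling; nearly all actives have a fitted effect of over 50% in size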). Summed up: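 Quantitative HTS for antagonism: PGC/ERR cells received compounds after 6 h attachment and were incubated 18 h at 37 C, with luminescence (One-Glo) as the endpoint.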

Test [16] can be described thus: qHTS assay to identify small molecule antagonists of the estrogen related receptor signaling pathway with the pleiotropic PPARgamma coactivator (PGC) cell viability counter screen (AID 1224822; also: series mostly up to about 46 µM). Summed up: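 PGC/ERR cells were plated at 2,000 per well and allowed 6 h to settle before compound addition. Following 17.5 h at 37 C, CellTiter-Fluor reagent was added and fluorescence was read 30 min later.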

The nature of test [17]: qHTS assay to identify small molecule agonists of the estrogen related receptor signaling pathway with the pleiotropic PPARgamma coactivator (PGC) (AID 1224823). Summed up: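 Cell-based luciferase assay in the NTP-supplied PGC/ERR line, 2,000 cells/well; 18 h compound exposure at 37 C, luminescence after One-Glo.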
Test [18] is described as follows: qHTS assay to identify small molecule agonists of the estrogen related receptor signaling pathway with the pleiotropic PPARgamma coactivator (PGC) from Tox21 10K library (AID 1224842). Also: nearly all actives have a fitted effect of over 15% in size. Summed up:
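Luminescence from One-Glo (30 min, room temperature) measured after PGC/ERR cells had 18 h at 37 C with pinned compound (23 nL in DMSO). Cells had been seeded at 2,000 per well and pre-incubated 6 h.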

Test [19] deals with Nuclear receptor subfamily 1 group I member 3 (Homo sapiens) (UniProt Q14994). Nature of the test: qHTS assay to identify small molecule agonists of the constitutive androstane receptor (CAR) signaling pathway (AID 1224839).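 Also: HepG2 cells stably carrying human CAR and a CYP2B6 luciferase reporter; series mostly up to about 92 µM; nearly all actives have a fitted effect of over 15% in size.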 Summed up: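 Luminescent ONE-Glo read-out after 24 hr, 37 C exposure of double-stable HepG2-CYP2B6-hCAR reporter cells to a 15-point compound series, in the presence of 0.75 uM PK11195 (final).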

Test [20] is described as follows: qHTS assay to identify small molecule antagonists of the estrogen related receptor signaling pathway with the pleiotropic PPARgamma coactivator (PGC) from Tox21 10K library (AID 1224841; call rule not given here). Summed up:
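qHTS antagonist format: PGC/ERR cells, 2k/well, compound in DMSO by pin transfer after 6 h attachment, 18 h treatment at 37 C, One-Glo luminescence read at 30 min.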

Each structure is given as a SMILES string. Results filed as inconclusive are left out. Unmarked numbers belong to inactive results. Calls of active or inactive are those of the source. Unless noted, calls follow the shape of the dose curve; as a rule, active = well fitted curve in the direction sought with a large enough effect in the repeat runs; inconclusive = weak or mixed curves; inactive = no such curve, though single readings can be large; an effect the other way counts as inactive or inconclusive.

Nuclear receptor subfamily 1 group I member 3 (Homo sapiens), sequence (Q14994 whole entry, looked up): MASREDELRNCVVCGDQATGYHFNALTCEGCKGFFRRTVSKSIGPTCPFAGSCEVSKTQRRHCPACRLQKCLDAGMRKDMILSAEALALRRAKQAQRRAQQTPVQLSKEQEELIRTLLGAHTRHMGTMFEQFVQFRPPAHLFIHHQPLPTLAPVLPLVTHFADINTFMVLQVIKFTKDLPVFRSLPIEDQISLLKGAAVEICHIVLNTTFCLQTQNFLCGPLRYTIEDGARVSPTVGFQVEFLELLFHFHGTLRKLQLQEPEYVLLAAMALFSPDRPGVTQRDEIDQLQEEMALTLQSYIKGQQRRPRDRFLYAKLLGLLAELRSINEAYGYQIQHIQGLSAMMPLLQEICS
Luciferin 4-monooxygenase (Photinus pyralis), sequence (P08659 whole entry, looked up): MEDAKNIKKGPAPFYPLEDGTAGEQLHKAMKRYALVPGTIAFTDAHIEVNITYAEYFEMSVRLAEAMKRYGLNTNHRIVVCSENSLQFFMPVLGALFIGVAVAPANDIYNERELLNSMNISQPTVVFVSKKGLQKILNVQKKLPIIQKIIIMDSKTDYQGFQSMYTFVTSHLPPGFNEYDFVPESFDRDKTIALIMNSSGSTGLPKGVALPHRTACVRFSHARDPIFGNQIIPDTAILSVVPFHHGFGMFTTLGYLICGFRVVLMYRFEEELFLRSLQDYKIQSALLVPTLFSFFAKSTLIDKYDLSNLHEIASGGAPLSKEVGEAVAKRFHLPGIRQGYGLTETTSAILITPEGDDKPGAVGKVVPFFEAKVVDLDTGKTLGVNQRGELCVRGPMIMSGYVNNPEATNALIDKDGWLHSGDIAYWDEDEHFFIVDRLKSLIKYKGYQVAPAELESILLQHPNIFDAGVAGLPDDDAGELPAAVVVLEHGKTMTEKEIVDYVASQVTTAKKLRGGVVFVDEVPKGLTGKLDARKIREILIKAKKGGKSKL
Thyrotropin receptor (Homo sapiens), sequence (P16473 whole entry, looked up): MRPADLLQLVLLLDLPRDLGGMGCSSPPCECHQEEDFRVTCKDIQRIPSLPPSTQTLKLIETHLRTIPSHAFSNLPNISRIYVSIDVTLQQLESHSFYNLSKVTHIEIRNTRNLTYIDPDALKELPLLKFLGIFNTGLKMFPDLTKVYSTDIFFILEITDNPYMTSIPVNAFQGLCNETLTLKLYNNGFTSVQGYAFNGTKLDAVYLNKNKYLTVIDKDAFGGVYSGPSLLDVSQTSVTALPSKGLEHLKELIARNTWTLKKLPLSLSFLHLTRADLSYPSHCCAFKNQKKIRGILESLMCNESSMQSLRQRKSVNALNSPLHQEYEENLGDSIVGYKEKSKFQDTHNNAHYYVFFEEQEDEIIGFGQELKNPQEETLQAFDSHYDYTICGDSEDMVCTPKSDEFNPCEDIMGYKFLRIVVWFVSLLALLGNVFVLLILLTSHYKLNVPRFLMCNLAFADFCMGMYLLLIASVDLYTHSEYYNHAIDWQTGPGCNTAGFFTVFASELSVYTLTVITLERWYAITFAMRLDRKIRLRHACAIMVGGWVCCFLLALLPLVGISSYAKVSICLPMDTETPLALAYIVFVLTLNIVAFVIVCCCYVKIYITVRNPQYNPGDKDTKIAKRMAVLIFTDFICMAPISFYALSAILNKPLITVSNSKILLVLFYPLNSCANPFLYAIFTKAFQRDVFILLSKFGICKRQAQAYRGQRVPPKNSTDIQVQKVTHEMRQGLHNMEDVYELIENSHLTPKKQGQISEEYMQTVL

`CCCCOc1cc(C(=O)OCCN(CC)CC)ccc1N`: the Potency result in [1], in [2], in test [3], in test [4], in test [5] and in test [6] was “inactive” in each case. In addition, the Potency result in [7], in [8], in [9] and in test [10] was “inactive” in each case.
With `CN(c1nccc(=O)[nH]1)C1CCN(c2nc3ccccc3n2Cc2ccc(F)cc2)CC1`, the Potency result in [1], in test [2], in test [3], in test [4], in [5] and in test [6] was “inactive” each time. For the same compound, the Potency entry in test [7], in [8], in [9], in test [10] and in test [11] was “inactive” throughout.
In the case of `CC(C)NCC(O)c1cc(O)cc(O)c1` (configuration not stated), the Potency entry in [1], in [2], in test [3], in test [4], in test [5] and in test [6] was “inactive” throughout. The Potency result in [7], in [8], in test [9], in test [10] and in test [18] was “inactive” throughout. Also, the compound was called inactive in [12], in test [13], in [14], in test [15], in [16] and in [17]. Moreover, in [11], the Potency is 10.6 µM (active).
As to `CN(C)CCCNCCCN`, the Potency in [1] is 48.8 µM (active). In addition, the Potency result in [2], in [3], in test [4], in test [5], in test [6] and in test [7] was “inactive” in each case. Besides, the Potency entry in [8], in test [19] and in test [10] was “inactive” throughout.
Take `CN1CCN(C2=Nc3cc(Cl)ccc3Nc3ccccc32)CC1`: the Potency result in test [1], in test [2], in [3], in test [4], in test [6] and in test [11] was “inactive” each time. In test [12], the compound was called inactive. Moreover, the Potency in test [5] was 26.6 µM (active).
On to `N#Cc1c(F)cccc1F`, for which the Potency entry in [1], in [2], in test [3], in test [4], in [5] and in test [6] was “inactive” in each case. For the same compound, the Potency entry in test [7], in [8], in [9], in test [19], in test [10] and in [11] was “inactive” throughout.
As for `CC(C)CCCCCCOC(=O)c1ccc(C(=O)OCCCCCCC(C)C)c(C(=O)OCCCCCCC(C)C)c1`, the Potency result in test [1], in [2], in test [3], in test [4], in test [5] and in test [6] was “inactive” each time. The Potency entry in [7], in test [8], in [9], in test [19], in [10] and in test [11] was “inactive” throughout.
Regarding `Cn1c(N)nc2nc[nH]c2c1=O`, the Potency result in test [1], in test [2], in [3], in test [4], in test [5] and in [6] was “inactive” throughout. For the same compound, the Potency result in test [7], in test [8], in test [10] and in [11] was “inactive” throughout. Moreover, in test [9], the Potency is 48 µM (active).
For `O=C(c1ccccc1)c1ccc2n1CCC2C(=O)O` (configuration not stated), the Potency result in test [1], in test [2], in test [3], in [5], in test [7] and in test [8] was “inactive” in each case. Also, the Potency entry in test [9] and in [10] was “inactive” each time. Also, in [4], the Potency was 13.3 µM (active). Further, the outcome in test [12] and in [16] was inactive.
Turning to `CCN(CC)C(C)=O`, the Potency entry in [1], in [2], in test [3], in [4], in test [5] and in test [6] was “inactive” each time. Moreover, the Potency result in test [7], in [8], in [9], in test [19], in test [10] and in test [20] was “inactive” throughout. Also, the Potency result in [18] and in test [11] was “inactive” each time.
